“And” between values parts separate entries of the source, which are not always exact repeats. Equal entries are not always repeated. Results filed as inconclusive are left out. A call without a number means that no potency is given here. The source holds several records for some structures; these can differ, active in one and inactive in another. The source made the active and inactive calls. Calls come from the whole dose curve; as a rule, active = well fitted curve in the direction sought with a large enough effect in the repeat runs; inconclusive = weak or mixed curves; inactive = no such curve, though single readings can be large; an effect the other way counts as inactive or inconclusive.
Potency is the fitted concentration of half-maximal effect.

The first assay is described as follows: A CellTox Green Cytotoxicity Assay to monitor cytotoxicity in HepG2 cells - 16 hour (AID 1224876). Note: nearly all actives have a fitted effect of over 45% in size. To be noted: CellTox Green fluorescence; series mostly up to 76.8 µM. The method in brief:
(§1)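 Fluorescent DNA-binding dye, 600 HepG2 cells/well, 5 h preincubation then compound in DMSO; same plates read at 0–40 h, 37 C.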
On to `Clc1ccc2cc3ccccc3cc2c1`, for which the Potency entry is “inactive”.
As to `Nc1ccccc1O`, the Potency result was “inactive”.
As for `Cc1oc(-c2ccccc2)nc1CCC(=O)c1ccc(CC2SC(=O)NC2=O)cc1` (stereo unspecified), the Potency entry is “inactive”.
With `CS(=O)(=O)CCNCc1ccc(-c2ccc3ncnc(Nc4ccc(OCc5cccc(F)c5)c(Cl)c4)c3c2)o1`, the Potency result is “inactive”.
Same read-out and setting: the result for `O=C(O)c1c(Cl)cccc1Cl` reads “inactive”; that for `CCN(Cc1cccnc1)C(=O)c1cccc(Cl)c1[C@]1(C)C(=O)N(Cc2ccc(OC)cc2OC)c2ccc(Cl)cc21`, “inactive”.
For the molecule `CCCCCCCCCCCCCCCCCC[N+](C)(C)Cc1ccccc1`, the Potency was 44.1 µM (active).
The same measure, in the same setting: the result for `CCN(C(=O)c1cc(C)cc(OC[C@H](C)Nc2ccncc2)c1)C(C)C` reads “inactive”; that for `CCCCN1C(=O)[C@@H]([C@H](O)C2CCCCC2)NC(=O)C12CCN(Cc1ccc(Oc3ccc(C(=O)O)cc3)cc1)CC2`, “inactive”.
The same measure, in the same setting: the result for `O=C1CCCCCN1SSN1CCCCCC1=O` reads “inactive”; that for `CCCCCOc1ccccc1/C(=C\SC)n1ccnc1`, “inactive”; that for `c1cc(C(c2ccc(OCC3CO3)cc2)c2ccc(OCC3CO3)cc2)ccc1OCC1CO1` (stereo unspecified), “inactive”.
Still for that read-out and setting: the value for `CCCCCCCCOC(=O)c1ccc(O)cc1` was “inactive and 43.6 µM (active)”.
Turning to `CO[Si](CCCNc1ccccc1)(OC)OC`, the Potency result is “inactive”.
Regarding `CCCCCCCCS(=O)C(C)Cc1ccc2c(c1)OCO2` (stereo unspecified), the Potency result was “inactive”.
The same measure, in the same setting: the value for `Cc1c(C)c2c(c(C)c1OC(=O)CCC(=O)O)CC[C@@](C)(CCC[C@H](C)CCC[C@H](C)CCCC(C)C)O2` was “inactive”; that for `CC[C@H](c1ccc(O)cc1)[C@@H](CC)c1ccc(O)cc1` was 49 µM (active); that for `Cc1nc(-c2ccc3c(c2)CCN(CCC2CCC(NC(=O)/C=C/c4ccc(F)cc4)CC2)CC3)no1` (stereo unspecified) was “inactive”.
Still for that read-out and setting: the result for `CN1CCN(CCC(=O)N2c3ccccc3Sc3ccc(C(F)(F)F)cc32)CC1` reads 10.7 µM (active); that for `O=C(N/N=C/c1ccccc1O)c1ccncc1`, “inactive”.
Regarding `CCN(C(=O)N(CC)c1ccccc1)c1ccccc1`, the Potency result is “inactive”.
Take `CC[C@@]1(O)C(=O)OCc2c1cc1n(c2=O)Cc2cc3c(CN(C)C)c(O)ccc3nc2-1`: the Potency was 21.3 µM (active).

The next assay in a line: qHTS RealTime-Glo MT Cell Viability Assay in HepG2 cells - 32 hour (AID 1224877). Note: nearly all actives have a fitted effect of over 55% in size. To be noted: RealTime-Glo luminescence; series mostly up to 76.8 µM. An outline of the steps:
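HepG2 cells (600/well) were dispensed with RealTime-Glo reagents, incubated 5 h at 37 °C, then treated with compounds in DMSO for up to 40 h. Nonlytic NanoLuc luminescence reflecting viable cells was read at each stated time point.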
(In qHTS, concentration-response curves come from the screen itself.)
On to `Clc1ccc2cc3ccccc3cc2c1`, for which the Potency entry was “inactive”.
In the case of `Nc1ccccc1O`, the Potency entry is “inactive”.
For `Cc1oc(-c2ccccc2)nc1CCC(=O)c1ccc(CC2SC(=O)NC2=O)cc1` (stereo unspecified), the Potency entry was “inactive”.
Still for that read-out and setting: the result for `O=C(O)c1c(Cl)cccc1Cl` reads “inactive”.
As to `CCC1OCC(COc2ccc(Oc3ccccc3)cc2)O1` (stereo unspecified), the Potency result was “inactive”.
On the same count and under the same terms, the result for `Cn1cc(C(=O)[C@@H]2CCc3nc[nH]c3C2)c2ccccc21` reads “inactive”; that for `C[C@H]1[C@H]2CC[C@H]3[C@@H]4CC=C5C[C@@H](N(C)C)CC[C@]5(C)[C@H]4CC[C@]23CN1C`, “inactive”.
On the same count and under the same terms, the value for `Cc1ccc(O)c2ncccc12` was “inactive”.
On the same count and under the same terms, the value for `CCCCCCCCCCCCCCCCCC[N+](C)(C)Cc1ccccc1` was 35 µM (active).
For the molecule `CCN(C(=O)c1cc(C)cc(OC[C@H](C)Nc2ccncc2)c1)C(C)C`, the Potency entry was “inactive”.
With `O=[N+]([O-])c1cc([N+](=O)[O-])c2ccc(S(=O)(=O)O)cc2c1O`, the Potency result is “inactive”.
Consider `Cc1cccc(CN2CCN(C(c3ccccc3)c3ccc(Cl)cc3)CC2)c1` (stereo unspecified), for which the Potency entry was “inactive”.
As to `CCCCN1C(=O)[C@@H]([C@H](O)C2CCCCC2)NC(=O)C12CCN(Cc1ccc(Oc3ccc(C(=O)O)cc3)cc1)CC2`, the Potency result was “inactive”.
The same measure, in the same setting: the result for `Cc1onc(-c2ccccc2Cl)c1C(=O)N[C@@H]1C(=O)N2[C@@H]1SC(C)(C)[C@@H]2C(=O)O` reads “inactive”.
Regarding `CCCCCOc1ccccc1/C(=C\SC)n1ccnc1`, the Potency result is “inactive”.
Still for that read-out and setting: the value for `Cc1[nH]nc2c1N=C(c1ccccc1Cl)c1cc([N+](=O)[O-])ccc1N2` was “inactive”.
For `CCCCCCCCOC(=O)c1ccc(O)cc1`, the Potency result is “inactive”.
On the same count and under the same terms, the result for `CO[Si](CCCNc1ccccc1)(OC)OC` reads “inactive”.
With `CCCCCCCCS(=O)C(C)Cc1ccc2c(c1)OCO2` (stereo unspecified), the Potency result is “inactive”.
Still for that read-out and setting: the result for `Cc1c(C)c2c(c(C)c1OC(=O)CCC(=O)O)CC[C@@](C)(CCC[C@H](C)CCC[C@H](C)CCCC(C)C)O2` reads 55.6 µM (active); that for `CCOC(=O)/C=C(C)/C=C/C=C(C)/C=C/c1c(C)cc(OC)c(C)c1C`, “inactive”.
Take `CC[C@H](c1ccc(O)cc1)[C@@H](CC)c1ccc(O)cc1`: the Potency result is “inactive”.
With `Cc1nc(-c2ccc3c(c2)CCN(CCC2CCC(NC(=O)/C=C/c4ccc(F)cc4)CC2)CC3)no1` (stereo unspecified), the Potency result is “inactive”.
Turning to `CN1CCN(CCC(=O)N2c3ccccc3Sc3ccc(C(F)(F)F)cc32)CC1`, the Potency is 26.8 µM (active).
Still for that read-out and setting: the result for `Cc1cc(O)c(C(C)(C)C)cc1C(C)(C)C` reads 43.6 µM (active); that for `CCCCC(CC)CN=C(N)NC(N)=NCCCCCCN=C(N)NC(N)=NCC(CC)CCCC` (stereo unspecified), 8.49 µM (active); that for `O=C(N/N=C/c1ccccc1O)c1ccncc1`, “inactive”.
As to `CCN(C(=O)N(CC)c1ccccc1)c1ccccc1`, the Potency result is “inactive”.
The same measure, in the same setting: the result for `O=C1c2ccccc2Cc2ccccc21` reads “inactive”.

The nature of a further assay: A CellTox Green Cytotoxicity Assay to monitor cytotoxicity in HepG2 cells - 24 hour (AID 1224878). Note: nearly all actives have a fitted effect of over 45% in size. To be noted: CellTox Green fluorescence; series mostly up to 76.8 µM. An outline of the steps: as §1
In the case of `Clc1ccc2cc3ccccc3cc2c1`, the Potency entry is “inactive”.
Consider `Nc1ccccc1O`, for which the Potency entry is “inactive”.
Take `Cc1oc(-c2ccccc2)nc1CCC(=O)c1ccc(CC2SC(=O)NC2=O)cc1` (stereo unspecified): the Potency result is “inactive”.
Regarding `CCC1OCC(COc2ccc(Oc3ccccc3)cc2)O1` (stereo unspecified), the Potency entry is “inactive”.
Still for that read-out and setting: the value for `Cn1cc(C(=O)[C@@H]2CCc3nc[nH]c3C2)c2ccccc21` was “inactive”; that for `CCCCCCCCCCCCCCCCCC[N+](C)(C)Cc1ccccc1` was 24.8 µM (active); that for `O=[N+]([O-])c1cc([N+](=O)[O-])c2ccc(S(=O)(=O)O)cc2c1O` was “inactive”.
On the same count and under the same terms, the result for `Cc1onc(-c2ccccc2Cl)c1C(=O)N[C@@H]1C(=O)N2[C@@H]1SC(C)(C)[C@@H]2C(=O)O` reads “inactive”; that for `CCCCCOc1ccccc1/C(=C\SC)n1ccnc1`, “inactive”; that for `Cc1[nH]nc2c1N=C(c1ccccc1Cl)c1cc([N+](=O)[O-])ccc1N2`, “inactive”.
Consider `c1cc(C(c2ccc(OCC3CO3)cc2)c2ccc(OCC3CO3)cc2)ccc1OCC1CO1` (stereo unspecified), for which the Potency result was “inactive”.
Still for that read-out and setting: the value for `CO[Si](CCCNc1ccccc1)(OC)OC` was “inactive”; that for `CCOC(=O)/C=C(C)/C=C/C=C(C)/C=C/c1c(C)cc(OC)c(C)c1C` was “inactive”; that for `CC[C@H](c1ccc(O)cc1)[C@@H](CC)c1ccc(O)cc1` was 49 µM (active).
`CN1CCN(CCC(=O)N2c3ccccc3Sc3ccc(C(F)(F)F)cc32)CC1`: the Potency was 15.1 µM (active).
Still for that read-out and setting: the result for `Cc1cc(O)c(C(C)(C)C)cc1C(C)(C)C` reads 21.9 µM (active); that for `CCCCC(CC)CN=C(N)NC(N)=NCCCCCCN=C(N)NC(N)=NCC(CC)CCCC` (stereo unspecified), 9.52 µM (active).
The same measure, in the same setting: the result for `Fc1ccc([C@@H]2CCNC[C@H]2COc2ccc3c(c2)OCO3)cc1` reads 26.8 µM (active); that for `CC[C@@]1(O)C(=O)OCc2c1cc1n(c2=O)Cc2cc3c(CN(C)C)c(O)ccc3nc2-1`, 10.7 µM (active).
For the molecule `O=C1c2ccccc2Cc2ccccc21`, the Potency result was “inactive”.
